# PubChem BioAssay (NCATS)
# Unmarked numbers belong to inactive results. Results filed as inconclusive are left out. Entries that show only a call come without a potency. The source made the active and inactive calls. The call rests on the fitted dose curve; in most records, active means well fitted curve in the direction sought with a large enough effect; inconclusive means small, poorly fitted or top-dose-only effect, or another doubt; inactive means no such curve, though single readings can be large; an effect the other way counts as inactive or inconclusive.
# Legend:
# [1] = biological target: Protein phosphatase 1D (Homo sapiens) (UniProt O15297); test: RapidFire Mass Spectrometry qHTS Assay for Modulators of WT P53-Induced Phosphatase 1 (WIP1) (AID 1347424);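 further: amount of dephosphorylated VEPPL-S-QETFS peptide product formed by WIP1; series mostly up to about 63 µM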
# Sequence of Protein phosphatase 1D (Homo sapiens) (O15297 whole entry, looked up): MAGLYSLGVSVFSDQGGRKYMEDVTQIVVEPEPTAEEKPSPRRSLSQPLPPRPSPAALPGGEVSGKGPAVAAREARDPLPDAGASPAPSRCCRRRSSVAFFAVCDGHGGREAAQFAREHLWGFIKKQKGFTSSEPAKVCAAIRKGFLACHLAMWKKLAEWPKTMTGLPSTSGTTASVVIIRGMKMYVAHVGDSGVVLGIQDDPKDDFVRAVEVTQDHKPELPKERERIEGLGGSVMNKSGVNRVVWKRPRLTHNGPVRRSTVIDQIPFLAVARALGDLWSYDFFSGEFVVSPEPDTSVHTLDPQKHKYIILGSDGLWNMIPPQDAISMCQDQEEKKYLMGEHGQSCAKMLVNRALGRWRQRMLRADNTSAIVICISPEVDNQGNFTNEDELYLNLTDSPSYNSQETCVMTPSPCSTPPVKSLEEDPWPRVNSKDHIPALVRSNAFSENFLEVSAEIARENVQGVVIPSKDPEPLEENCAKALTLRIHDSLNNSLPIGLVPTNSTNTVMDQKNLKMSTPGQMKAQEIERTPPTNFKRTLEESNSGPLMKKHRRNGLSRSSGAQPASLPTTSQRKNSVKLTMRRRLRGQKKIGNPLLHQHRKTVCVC
# How it was run: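 10 nM WIP1 preincubated with compounds 1 hr at room temperature in pH 7.5 Tris buffer with 30 mM MgCl2, 1 mM TCEP; 2 uM VEPPL-pS-QETFS phosphopeptide for 5 min, formic acid quench; dephosphorylated product quantified by RapidFire MS against labelled standard.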
# [2] = biological target: Protein phosphatase 1D (Homo sapiens) (UniProt O15297); test: Rhodamine-PBP qHTS Assay for Modulators of WT P53-Induced Phosphatase 1 (WIP1) (AID 1347425)
# How it was run: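 Read-out: Rhodamine-PBP fluorescence (ex 525/em 598 nm) for released Pi, read each minute for 11 min after adding 10 uM VEPPL-pS-QETFS; signal taken as f1 minus pre-substrate f0. Enzyme 5 nM WIP1 with 1 hr room-temperature compound preincubation.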
# [3] = Validation qHTS assay for inhibitors of Activation Induced Cytidine Deaminase (AID): UDG Counterscreen signal (AID 1347427)
# Source text: Assay Provider (PI) Patricia Gearhart Ph.D.
# National Institute on Aging
# National Institute of Health (NIH), Bethesda, MD
# Assay Provider (PI) Rahul Kohli Ph.D.
# Perelman School of Medicine
# University of Pennsylvania, Philadelphia, PA
# Activation-Induced Deaminase (AID) is a cytosine deaminase which converts cytosine into uracil within stretches of ssDNA. The presence of uracil in DNA initiates a cascade of mutagenic DNA repair to introduce point mutations and DNA double strand breaks. Specific targeting of AID to the immunoglobulin heavy chain loci (Igh) promotes mutagenesis in the antibody variable region for somatic hypermutation (SHM) or switch regions leading to class switch recombination (CSR). […]
# A FRET based analysis of cytosine deamination, was developed to identify potential inhibitors of AID catalytic activity. This screen has two signal output, Read 1 evaluates the AID inhibition response. The second readout (Read 2) evaluates UDG response and is uses as a counterscreen to exclude false positive inhibitors. […]
# 9a; Detection; fluorescence (Read 1: AID); EnVision (PerkinElmer) plate reader, 540 excitation and 590 emission filters
# 9b; Detection; fluorescence (Read 2: UDG); EnVision (PerkinElmer) plate reader, 560 excitation and 665 emission filters […]
# 9a; Fluorescence signal (column label AID) was read using the EnVision plate reader. […]
# [4] = biological target: Single-stranded DNA cytosine deaminase (Homo sapiens) (UniProt Q9GZX7); test: Validation qHTS assay for inhibitors of Activation Induced Cytidine Deaminase (AID): AID signal (AID 1347429)
# Sequence of Single-stranded DNA cytosine deaminase (Homo sapiens) (Q9GZX7 whole entry, looked up): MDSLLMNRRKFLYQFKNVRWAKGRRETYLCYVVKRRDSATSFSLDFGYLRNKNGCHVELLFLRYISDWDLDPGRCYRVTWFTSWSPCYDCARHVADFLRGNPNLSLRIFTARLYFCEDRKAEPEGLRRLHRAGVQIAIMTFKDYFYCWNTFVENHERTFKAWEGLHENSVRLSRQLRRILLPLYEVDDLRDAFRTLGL
# Source text: Assay Provider (PI) Patricia Gearhart Ph.D. National Institute on Aging National Institute of Health (NIH), Bethesda, MD Assay Provider (PI) Rahul Kohli Ph.D. Perelman School of Medicine University of Pennsylvania, Philadelphia, PA Activation-Induced Deaminase (AID) is a cytosine deaminase which converts cytosine into uracil within stretches of ssDNA. The presence of uracil in DNA initiates a cascade of mutagenic DNA repair to introduce point mutations and DNA double strand breaks. […] This screen has two signal output, Read 1 evaluates the AID inhibition response. The second readout (Read 2) evaluates UDG response and is uses as a counterscreen to exclude false positive inhibitors. […]
# PROTOCOL TABLE SEQUENCE No. (e.g., 1, 2, 3, etc.); […] […] 250 mM NaOH 7; Time; 15 sec; centrifuge at 1000 rpm 8; Time; 30 min; incubation at room temperature 9a; Detection; fluorescence (Read 1: AID); EnVision (PerkinElmer) plate reader, 540 excitation and 590 emission filters 9b; Detection; fluorescence (Read 2: UDG); EnVision (PerkinElmer) plate reader, 560 excitation and 665 emission filters NOTES (numbers refer to sequence above) 1a; Reagents were dispensed in a medium-binding black solid-bottom Greiner plates (789176F) using a BioRptr liquid dispenser. […] 8; Room temperature incubation 9a; Fluorescence signal (column label AID) was read using the EnVision plate reader. […]
# [5] = Primary qHTS for inhibitors of La Crosse Virus (LACV) - induced cell death in SH-SY5Y cells (AID 1508616);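 further: top concentration of the series differs between compounds; higher means more rescue of cells from virus-induced death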
# How it was run: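 Protection against LACV-induced cell death is scored in SH-SY5Y cells exposed to compounds and virus (0.01 MOI) for 6 days. Data normalized to virus-infected DMSO wells and virus-free DMSO wells.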
# [6] = biological target: Calcium and integrin-binding protein 1 (Homo sapiens) (UniProt Q99828); test: Primary qHTS for Identification of Calcium Integrin Binding Protein 1 (CIB1) Competitor (AID 1508620);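 further: GST tagged CIB1 binding a fluorescein labelled alphaIIb integrin peptide tracer; top concentration of the series differs between compounds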
# Sequence of Calcium and integrin-binding protein 1 (Homo sapiens) (Q99828 whole entry, looked up): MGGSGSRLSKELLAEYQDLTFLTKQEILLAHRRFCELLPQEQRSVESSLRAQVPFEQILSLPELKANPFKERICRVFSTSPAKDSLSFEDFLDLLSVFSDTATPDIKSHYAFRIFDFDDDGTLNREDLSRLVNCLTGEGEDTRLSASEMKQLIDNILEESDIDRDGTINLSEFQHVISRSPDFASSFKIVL
# How it was run: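 Fluorescence polarization competition: GST-tagged CIB1 (1 uM final) preincubated with compound 15 min at room temperature, then FITC-labelled alphaIIb peptide (100 nM final) added. After 15 min at room temperature, polarization read at Ex 480/Em 540.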
smiles,measurement,setting,value
CN1Cc2c(N)cccc2C(c2ccccc2)C1 (stereo not given),outcome,[1],inactive
same,outcome,[2],inactive
same,outcome,[3],inactive
same,outcome,[4],inactive
CC(=O)OC(C)OC(=O)C(C)c1ccc(-c2ccccc2)c(F)c1 (stereo not given),outcome,[1],inactive
same,outcome,[2],inactive
same,outcome,[5],inactive
CC(/C=C/[C@]1(O)[C@@]2(C)CO[C@@]1(C)C[C@@H](O)C2)=C\C(=O)O[C@@H]1O[C@H](CO)[C@@H](O)[C@H](O)[C@H]1O,Potency,[6],inactive
Cc1cccc(-c2[nH]c(CNc3ccccc3F)nc2-c2ccc3ncnn3c2)n1,Potency,[6],inactive
CC(C)c1nc(N(C)S(C)(=O)=O)nc(-c2ccc(F)cc2)c1/C=C/[C@@H](O)C[C@@H](O)CC(=O)O,Potency,[6],inactive
CC/C=C/CC1=C(CCCCCCCC(=O)O)CCC1=O,Potency,[6],inactive
C=C(C(=O)O)[C@@H]1CC=C2CCC[C@H](C)[C@@]2(C)C1,Potency,[6],inactive
CNC(=O)[C@H]1O[C@@H](n2cnc3c(NCc4ccc(N)c(I)c4)ncnc32)[C@H](O)[C@@H]1O,Potency,[6],inactive
NS(=O)(=O)NCCNc1nonc1C(=Nc1ccc(F)c(Br)c1)NO,Potency,[6],inactive
COc1ccc(C(O[C@@H]2O[C@H](CO)[C@@H](O)[C@H](O)[C@H]2O)C(CO)Oc2ccc(/C=C/CO)cc2OC)cc1O (stereo not given in full),Potency,[6],inactive
CC(=O)O[C@H](C[C@@H](C)[C@H]1C(=O)[C@H](O)[C@@]2(C)[C@@H]3CCC4C(C)(C)[C@@H](O[C@@H]5OC[C@H](O)[C@H](O)[C@H]5O)CC[C@@]45C[C@@]35CC[C@]12C)[C@@H]1OC1(C)C (stereo not given in full),Potency,[6],inactive
CC[C@H](C)/C=C(C)/C=C/C(=O)Cc1cc(O)c(C)c(O)c1C=O,Potency,[6],inactive
CC(=O)OC1C=C(C(=O)O)C2(CO)CCC(C)C(C)(CCc3ccoc3)C2C1 (stereo not given),Potency,[6],inactive
CC1=C2C(=O)O[C@@H](c3ccoc3)[C@]2(C)CCC1,Potency,[6],inactive
COc1cc(/C=C/C(=O)OC[C@H]2O[C@H](O[C@]3(CO)O[C@H](CO)[C@@H](O)[C@@H]3O)[C@H](O)[C@@H](O)[C@@H]2O)cc(OC)c1O,Potency,[6],inactive
COC(=O)CC[C@@H](C)[C@H]1CC[C@H]2[C@@H]3CC(=O)[C@H]4C[C@H](OC(C)=O)CC[C@]4(C)[C@H]3CC[C@]12C,Potency,[6],inactive
CC1(C)CC2C(O)C3=C(CC(C)(O)C2C1)C(=O)OC3O (stereo not given),Potency,[6],inactive
CC1=CC(=O)CC(C)(C)C1(O)CCC(C)O (stereo not given),Potency,[6],inactive
COC1CC(=O)CCC(C)OC(=O)CC1O (stereo not given),Potency,[6],inactive
C=CC1(C)C=C2C(=O)CC3C(C)(C)CCCC3(C(=O)O)C2(O)CC1 (stereo not given),Potency,[6],inactive
C=C(C)[C@@H](C)[C@H]1O[C@]23C[C@]4(CO2)C(CCC2[C@@]5(C)CC[C@H](O[C@@H]6OC[C@H](O)[C@H](O[C@@H]7O[C@H](CO)[C@@H](O)[C@H](O)[C@H]7O)[C@H]6O[C@@H]6O[C@@H](CO)[C@H](O)[C@H]6O)C(C)(C)C5CC[C@]24C)C3[C@@](C)(O)[C@@H]1OC(C)=O (stereo not given in full),Potency,[6],inactive
COc1cc(C/C(=C/NC(C)=O)N(CC(=O)Cc2ccccc2)C(C)=O)cc2c1OCO2,Potency,[6],inactive
C=CCc1ccc(O[C@@H]2O[C@H](CO[C@@H]3O[C@H](CO)[C@@H](O)[C@H](O)[C@H]3O)[C@@H](O)[C@H](O)[C@H]2O)c(O)c1,Potency,[6],inactive
CCOc1nc2cccc(C(=O)O)c2n1Cc1ccc(-c2ccccc2-c2noc(=O)[nH]2)cc1,Potency,[6],inactive
CN[C@@H]1[C@@H](O)[C@@H](O[C@@H]2[C@@H](O)[C@H](O[C@H]3O[C@H](CN)[C@@H](O)[C@H](O)[C@H]3O)[C@@H](N)C[C@H]2NC(=O)[C@@H](O)CN)OC[C@]1(C)O,Potency,[6],inactive
Cc1ccc(C(=O)Nc2ccc(Oc3cc4cnn(C)c4cc3-c3cn[nH]c3)c(F)c2)c(=O)n1-c1ccc(F)cc1,Potency,[6],inactive
Nc1ccn([C@@H]2C(F)=C(CO)[C@@H](O)[C@H]2O)c(=O)n1,Potency,[6],inactive
C=C1CC2[C@]3(C)C(=C(O)C(=O)[C@@]2(C)[C@]2(C(=O)OC)C(=O)C(C)OC(=O)[C@@]12C)C(C)(C)C(=O)CC3O (stereo not given in full),Potency,[6],inactive
CC1CCC2C(C(=O)O)=CC3C(O)C(C)(C)CC123 (stereo not given),Potency,[6],inactive
C[C@@H]1O[C@@H](O[C@H]2[C@H](O[C@H]3CC[C@@]4(C)C(CC[C@]5(C)C4CC=C4C6CC(C)(C)CC[C@]6(C(=O)O[C@@H]6O[C@H](CO[C@@H]7O[C@H](CO)[C@@H](O[C@@H]8O[C@@H](C)[C@H](O)[C@@H](O)[C@H]8O)[C@H](O)[C@H]7O)[C@@H](O)[C@H](O)[C@H]6O)CC[C@]45C)[C@]3(C)CO)OC[C@H](O)[C@@H]2O)[C@H](O)[C@H](O)[C@H]1O (stereo not given in full),"activity change, negative = inhibition",[6],2.74% [at 12.4 µM]
